Screens as filed in PubChem.
Rows were chosen to be rich in hits. Some 3% of all compounds tested hit in one or more screens of this group.
TRPM1 prom inh – inhibitors of MITF-dependent TRPM1 promoter reporter, primary screen, cell-based, SK-MEL-5, single point, luciferase | SK-MEL-5 TRPM1 promoter luciferase, 24 h | inhibition, % at 12.5 µM | AID 488899, 2010 | 330,000 compounds, 0.83% hits;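 active = mean inhibition across replicates of 60% or more, whatever share of single replicates reaches that level; inconclusive = some that reach 60%, reason not given; inactive = mean inhibition across replicates below 60%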
Peg3 prom inh – Peg3 promoter-driven luciferase inhibitors, primary screen, cell-based, HeLa, luciferase luminescence; HeLa PEG-Prom luciferase reporter, overnight; inhibition, % at 20 µM; 360,000 compounds, 1.7% hits; AID 588405, 2011;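 active = inhibition of at least 50% at 20 µM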
Shn3 inh set2 – reduction of Shn3 3'UTR firefly luciferase signal, primary screen, Schnurri-3 inhibitor project, cell-based, Clone20 osteoblasts, set 2 | Clone20 osteoblast Shn3 3'UTR firefly luciferase, 24 h | inhibition, % at 12.5 µM | 360,000 compounds, 0.52% hits | AID 588674, 2011;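 active = mean inhibition of at least 75% with every replicate also reaching 75%; inconclusive = mean inhibition at least 75% but some replicate below; inactive = mean inhibition below 75%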;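 note: 0% = median of neutral control wells and 100% = pilot-screen positive control compound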
EWS-Fli inh – EWS/Fli-driven NR0B1 reporter inhibitors, primary screen, A673 cells, NR0B1 luciferase, luminescence, MLPCN library | viability-normalised | AID 651661, 2012 | inhibition, % at 12.6 µM | 350,000 compounds, 0.67% hits;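 active = mean inhibition of at least 50% after viability correction, with every replicate also passing that limit; inconclusive = mean reaches 50% but only one of two replicates passes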;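 note: firefly luciferase signal divided by Alamar Blue viability fluorescence both relative to DMSO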
PAX8 inh HTS – inhibitors of PAX8-driven TPO luciferase reporter, primary screen, RMG-I cells, single concentration. SteadyGlo, 24 h. 360,000 compounds, 1.2% hits. inhibition, % at 12.6 µM;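 active = mean replicate inhibition at least 60% with every replicate also reaching 60%; inconclusive = only one of the two criteria is met; inactive = mean below 60% and not all replicates reaching 60%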;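 note: luciferase light reporting Pax8 driven TPO promoter activity; plate controls were median of neutral control wells for no effect and mitoxantrone controls for full effect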
ABHD5-PLIN5 inh – ABHD5-PLIN5 interaction inhibitors, primary screen, cell lysate, split luciferase complementation, luminescence; inhibition, % at 4 µM; Split G. princeps luciferase complementation, 4 h; Perilipin-5 (Homo sapiens) + 1-acylglycerol-3-phosphate O-acyltransferase ABHD5 (Homo …; 360,000 compounds, 0.78% hits;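 active = inhibition above the mean inhibition across every tested compound plus 3 SD, cut at about 22% in these data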;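 note: 0% = DMSO only wells and the 100% control is not disclosed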
Target sequence (Q00G26 whole entry, looked up): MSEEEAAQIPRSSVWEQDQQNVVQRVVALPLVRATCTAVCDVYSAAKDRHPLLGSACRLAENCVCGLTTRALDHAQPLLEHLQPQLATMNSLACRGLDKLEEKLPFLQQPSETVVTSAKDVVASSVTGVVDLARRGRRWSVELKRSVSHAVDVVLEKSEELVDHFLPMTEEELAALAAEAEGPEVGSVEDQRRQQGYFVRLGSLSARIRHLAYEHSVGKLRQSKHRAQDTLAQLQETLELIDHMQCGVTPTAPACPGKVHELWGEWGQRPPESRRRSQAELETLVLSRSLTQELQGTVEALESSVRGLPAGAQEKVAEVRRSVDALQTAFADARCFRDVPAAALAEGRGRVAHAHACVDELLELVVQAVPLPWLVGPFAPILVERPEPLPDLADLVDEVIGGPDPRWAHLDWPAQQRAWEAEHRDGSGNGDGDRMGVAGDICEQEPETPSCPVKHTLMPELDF
Target sequence (Q8WTS1 whole entry, looked up): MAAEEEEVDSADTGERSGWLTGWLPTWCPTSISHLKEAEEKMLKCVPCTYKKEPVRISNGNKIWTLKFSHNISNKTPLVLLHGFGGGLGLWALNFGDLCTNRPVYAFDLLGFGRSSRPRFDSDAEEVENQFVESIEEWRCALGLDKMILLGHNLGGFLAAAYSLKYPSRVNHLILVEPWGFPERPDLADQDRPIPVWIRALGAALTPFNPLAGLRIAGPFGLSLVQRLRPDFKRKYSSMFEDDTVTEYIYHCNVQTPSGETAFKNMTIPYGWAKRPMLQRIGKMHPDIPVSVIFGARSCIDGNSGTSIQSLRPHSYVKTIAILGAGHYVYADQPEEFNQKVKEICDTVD
* marks the source's active call; other numbers are inactive results; ? = inconclusive; . = not tested or not shown.

SMILES | TRPM1 prom inh | Peg3 prom inh | Shn3 inh set2 | EWS-Fli inh | PAX8 inh HTS | ABHD5-PLIN5 inh
CCOc1ccc(C(=O)Nc2ccc(Cc3ccncc3)cc2)cc1Br | -11 | 0 | -27 | -1 | 95* | 0
CC1=CC(=O)C=C(C)C1=NOS(=O)(=O)c1ccccc1 | 29 | 82* | 57 | . | . | -18
Cc1ccc(S(=O)(=O)N2C[C@H](O)COC[C@H]3O[C@H](CC(=O)N[C@@H]4CCN(Cc5ccccc5)C4)CC[C@@H]32)cc1 | . | . | . | -6 | 10 | .
O=C(N/N=C/c1ccc([N+](=O)[O-])s1)C(O)c1ccccc1 (stereo not given) | 69* | 11 | 17 | 36 | 48 | 2
COc1ccc(OC)c(C(C[N+](=O)[O-])c2c(C)cc3ccccn23)c1 (stereo not given) | 27 | 37 | 13 | 8 | 27 | 15
COc1ccc(S(=O)(=O)N(C)C[C@@H]2Oc3c(NC(=O)Nc4ccc(F)cc4)cccc3C(=O)N([C@@H](C)CO)C[C@H]2C)cc1 | . | . | . | -14 | . | .
CN(CC(=O)Nc1cccc(S(=O)(=O)N2CCOCC2)c1)CC(=O)Nc1ccc(Cl)c(C(F)(F)F)c1 | 16 | 29 | 88* | 33 | 35 | -11
CCN(CC(=O)Nc1c(F)cccc1F)C(=O)c1cc(S(=O)(=O)N(C)C)ccc1N1CCCC1 | 21 | 19 | 18 | -2 | 90* | 4
CCC(=O)N1C[C@H](C)[C@H](OC)CN(C)C(=O)c2cc(NC(=O)CC(F)(F)F)ccc2OC[C@@H]1C | . | . | . | . | -27 | .
Cc1ccc(C2(c3ccc(C)cc3)CC2C(=O)Nc2ccc([N+](=O)[O-])cc2O)cc1 (stereo not given) | 74* | 53* | 78 | . | . | -36
CC(C)Nc1ncnc2c1ncn2[C@H]1CN(Cc2ccco2)C[C@@H](CO)O1 | . | 11 | 0 | -2 | -15 | -4
COc1ccc(CCNCC(O)Cn2c3ccccc3c3ccccc32)cc1OC (stereo not given) | 21 | 111* | 1 | 21 | 12 | 22*
CCCNC(=O)N1C[C@@H]2[C@H](c3ccccc31)[C@H](CO)N2Cc1ccccc1F | . | . | . | 2 | -4 | .
Cc1oc(=O)c(NC(=O)c2ccccc2)cc1C(N)=O | 6 | 2 | -5 | -13 | 13 | 3
CCCCOc1ccc(C(=O)N/N=C/c2ccc(OCCN3CCCCC3)c(OC)c2)cc1 | -7 | 65* | 10 | -2 | 32 | 11
CCN(CC)c1ccc(/C=N/n2nnnc2N)c(O)c1 | -19 | -111 | -32 | . | . | -4
CN(CCCS(=O)(=O)[O-])c1ccc(/C=C/c2ccc3ccccc3[n+]2C)cc1 | -5 | 1 | 26 | -6 | 5 | -11
CCCCOc1ccc(C)cc1CN(CCO)CCO | -7 | 1 | 0 | . | . | 2
O=C(N/N=C/c1cc([N+](=O)[O-])ccc1Cl)c1cnccn1 | 22 | 2 | -6 | 57* | 12 | -4
COc1ccc2c3c(n(C)c2c1)[C@H](CO)N(C)CC31CN(S(=O)(=O)c2cccc(F)c2)C1 | . | . | . | -2 | . | .
C[C@@H]1CN([C@H](C)CO)C(=O)c2cc(NC(=O)CCCCCC(=O)Nc3ccccc3N)ccc2O[C@@H](C)CCCCO[C@H]1CN(C)Cc1ccc(Cl)c(Cl)c1 | . | . | . | -20 | 80* | .
C=CCNc1nc(Nc2ccc(OC)c(OC)c2)c2sc(-c3ccccc3)cc2n1 | . | -85 | 19 | 56* | . | 3
COCCNC(=O)[C@H]1[C@H](CO)[C@H]2Cn3c(ccc(-c4ccccc4)c3=O)[C@@H]1N2C | . | . | . | 4 | -7 | .
COc1ccccc1C(=O)NNC(=S)NC(=O)c1cc(OC)c(OC)c(OC)c1 | 30 | 24 | 72 | 22 | 63* | 0
CN1[C@H](C(=O)NCCCN2CCOCC2)[C@@H](CO)[C@@H]2Cn3c(ccc(/C=C/c4ccccc4)c3=O)[C@@H]21 | . | . | . | -5 | 3 | .
SMILES | TRPM1 prom inh | Peg3 prom inh | Shn3 inh set2 | EWS-Fli inh | PAX8 inh HTS | ABHD5-PLIN5 inh
O=C1Nc2cnc(Cl)nc2Nc2ccc(Cl)cc21 | . | . | . | -10 | -8 | .
O=C(/C=C/c1ccco1)c1ccccc1O | -26 | -144 | -21 | -24 | -129 | 8
O=[N+]([O-])c1ccc(O)c(/C=N/Nc2ccccn2)c1 | 65* | 33 | 75 | 20 | 71* | 9
COc1cc2c(c(OC)c1OC)C(c1ccc3c(c1)OCO3)CC(=O)O2 (stereo not given) | 4 | -6 | -3 | 7 | -10 | 1
Cc1noc(C)c1S(=O)(=O)Nc1ccc2c(c1)C(=O)N([C@H](C)CO)C[C@H](C)[C@H](CN(C)Cc1ccc(C(F)(F)F)cc1)OCCCC[C@H](C)O2 | . | . | . | . | 74* | .
Cc1ccc(C)c(S(=O)(=O)ON2C(=O)c3ccccc3C2=O)c1 | 40 | 56* | 65 | 13 | 3 | 0
COC(C(=O)C(O)C(C)O)C1Cc2cc3cc(OC4CC(OC5CC(O)C(O)C(C)O5)C(O)C(C)O4)c(C)c(O)c3c(O)c2C(=O)C1OC1CC(OC2CC(OC3CC(O)C(OC)C(C)O3)C(O)C(C)O2)C(O)C(C)O1 (stereo not given) | 56 | 100* | -99 | 14 | 100* | -3
Cc1nc(N2CCN(C(=O)c3ccco3)CC2)c2c3c(sc2n1)CC(C)CC3 (stereo not given) | 6 | 6 | 92* | 18 | 21 | 1
CNC(=O)C1Cc2ccccc2CN1S(=O)(=O)c1cccs1 (stereo not given) | 10 | 51* | 5 | . | -6 | 1
C[C@@H]1CCCCO[C@@H](CN(C)C(=O)CCC(F)(F)F)[C@@H](C)CN([C@@H](C)CO)C(=O)c2cc(N(C)C)ccc2O1 | . | . | . | -1 | -4 | .
CCC(=O)N1[C@H](CO)[C@@H]2c3ccccc3N(C(=O)CC(F)(F)F)C[C@@H]21 | . | . | . | 2 | -1 | .
COc1cccc(/C=N/Nc2nc3ccccc3n3cnnc23)c1O | -9 | 71* | 73 | -23 | -9 | -1
CCCC(=O)Nc1ccc2c(c1)C(=O)N(C)[C@H]1CC[C@@H](CC(=O)NCCc3ccncc3)O[C@H]1CO2 | . | . | . | -4 | -15 | .
O=C(Nc1cc(F)ccc1F)C1CCCN(c2ncnc3c2nc2n3CCCCC2)C1 (stereo not given) | 7 | 52* | -8 | . | 24 | 6
CO[C@@H]1CN(C)C(=O)c2cc(NS(C)(=O)=O)ccc2OC[C@H](C)N(Cc2ccccc2)C[C@@H]1C | . | . | . | 5 | 2 | .
Cc1ccccc1NC1=C/C(=N\S(=O)(=O)c2cccs2)c2ccccc2C1=O | 87* | 102* | 98* | . | 110* | -9
C[C@@H]1CN([C@H](C)CO)S(=O)(=O)c2ccc(C#Cc3ccccc3F)cc2O[C@@H]1CN(C)CC1CCOCC1 | . | . | . | -15 | 37 | .
C[C@@H]1CCCCO[C@H](CN(C)Cc2ccc(C(F)(F)F)cc2)[C@@H](C)CN([C@H](C)CO)C(=O)c2cc(NS(=O)(=O)c3ccccc3)ccc2O1 | . | . | . | 5 | 13 | .
O=C(O)c1ccc(/C=N/NC(=O)c2cc(-c3cccs3)nc3ccccc23)cc1 | -6 | 65* | -19 | 4 | -14 | 2
COc1cc(OC)cc(-c2sc3ccc(OC)cc3c2C#CC2(N)CCCCC2)c1 | -4 | 95* | -4 | 27 | 16 | 11
CCN(CC)CCN(C(=O)CCS(=O)(=O)c1ccccc1)c1nc2c(C)cc(C)cc2s1 | 13 | 57* | 12 | . | 17 | 18
CC(C)(C)OC(=O)N1CCC(NC(=O)c2nc[nH]c2C(=O)NCC(=O)OCc2ccccc2)CC1 | -11 | 55* | -3 | -6 | -8 | 0
C[C@H](CO)N1C[C@H](C)[C@H](CN(C)S(=O)(=O)c2ccc(F)cc2)Oc2c(NC(=O)C3CC3)cccc2C1=O | . | . | . | 1 | -6 | .
